Structures are written as SMILES. Potency and affinity values are given separately. The source made the active and inactive calls.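 The calls were made as follows: active = absorbance falls by 30% or more versus neutral controls, with a potency fitted within twice the top valid dose; inconclusive = no clear call, values can overlap the other calls; inactive = change opposite to expected direction, plus the rest.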

Protein disulfide-isomerase (Homo sapiens), sequence (P07237 whole entry, looked up): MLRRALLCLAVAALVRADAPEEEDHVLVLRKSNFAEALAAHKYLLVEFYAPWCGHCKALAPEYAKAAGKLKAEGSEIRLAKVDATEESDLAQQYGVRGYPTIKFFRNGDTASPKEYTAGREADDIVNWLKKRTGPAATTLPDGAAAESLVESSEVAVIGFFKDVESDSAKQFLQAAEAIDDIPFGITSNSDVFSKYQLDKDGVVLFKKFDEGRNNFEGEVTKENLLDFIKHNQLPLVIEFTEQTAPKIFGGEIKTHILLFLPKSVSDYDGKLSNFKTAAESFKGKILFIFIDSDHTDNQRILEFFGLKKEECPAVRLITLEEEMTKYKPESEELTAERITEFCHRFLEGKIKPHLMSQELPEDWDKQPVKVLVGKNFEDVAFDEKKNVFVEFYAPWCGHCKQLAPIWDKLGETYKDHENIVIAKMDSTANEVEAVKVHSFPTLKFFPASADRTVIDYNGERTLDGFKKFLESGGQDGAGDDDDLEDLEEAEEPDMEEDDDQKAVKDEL

The assay concerns the target Protein disulfide-isomerase (Homo sapiens) (UniProt P07237). Kind of assay: PDI inhibitors, insulin aggregation turbidity, dose response, biochemical, absorbance, cherry-picked samples (AID 602350).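 Also: 0% = neutral controls and -100% = rutin hydrate positive control wells.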 The note with it: recombinant PDI insulin aggregation, absorbance 650 nm, 90 min; series mostly up to 19.5 µM; activity change, negative = inhibition: at the top concentration.
Consider `Cc1ccc(N(Cc2ccccc2)C(=O)c2cccc(S(=O)(=O)N3CC(C)OC(C)C3)c2)cc1` (centres undefined), for which the “activity change, negative = inhibition” value was 12.2% (inactive). In the case of `COc1cc(C(C)=O)ccc1OCC(=O)NCCCn1nc(C)cc1C`, the “activity change, negative = inhibition” value is 0.514% (inactive).

Turning to `COc1ccc(C(=O)c2c(C)c3cc(C)ccc3n2CC(O)CN2CCOCC2)cc1` (centres undefined), the “activity change, negative = inhibition” value is -5.21% (inactive). In the case of `O=S(=O)(c1cc(F)ccc1F)N1CCN(c2ncccn2)CC1`, the “activity change, negative = inhibition” value was 0.899% (inactive). For `CCN1CCN(Cc2ccc(NC(=O)c3cc(NC(=O)c4cc(-c5ccc(OC)cc5)n[nH]4)cc(OC)c3)cc2C(F)(F)F)CC1`, the “activity change, negative = inhibition” value is -3.51% (inactive).

Turning to `COc1ccccc1NS(=O)(=O)c1cccc(C(=O)NCC2(N(C)C)CCCCC2)c1`, the “activity change, negative = inhibition” value is 5.43% (inactive). In the case of `CCOc1c(Cl)cc(CNC(C)(C)CC(C)(C)C)cc1OC` it was 0.928% (inactive); in that of `O=C(NCCc1c[nH]c2ccccc12)/C(=C\c1cccnc1)NC(=O)c1ccccc1Br`, -6.31% (inactive). Regarding `O=C(CNC(=O)c1n[nH]c2ccccc12)Nc1cc(Cl)ccc1Cl`, the “activity change, negative = inhibition” value is 13.9% (inactive). Turning to `Cn1c(=O)n(CCCOc2ccc(Br)cc2)c2ccccc21`, the “activity change, negative = inhibition” value was -0.664% (inactive). Regarding `COc1ccc(CCNC(=O)c2cc(S(=O)(=O)N(C)C)ccc2N2CCCC2)cc1`, the “activity change, negative = inhibition” value was 9.18% (inactive). As for `O=C(NCc1ccccn1)Nc1cccc(Cl)c1`, the “activity change, negative = inhibition” value is -3.69% (inactive).

On to `O=C(CCS(=O)(=O)c1ccccc1)N(CCCN1CCOCC1)c1nc2ccccc2s1`, for which the “activity change, negative = inhibition” value is -17.5% (inactive). As to `Oc1cccc(-c2nc3c4c(ncn3n2)-c2ccccc2CC42CCCC2)c1`, the “activity change, negative = inhibition” value is -1.88% (inactive). In the case of `Cc1nn(CC(=O)NCC2CCCO2)c(C)c1[N+](=O)[O-]` (centres undefined) it was 11.8% (inactive); in that of `S=C(NCCN1CCOCC1)Nc1ccc(Br)cc1`, 0.916% (inactive); in that of `CC(=O)N1CCC(C(=O)NCCOc2cccc(C)c2)CC1`, 9.17% (inactive). In the case of `CN1CCN(C(=O)CSc2nnc(COc3ccc(Cl)cc3)o2)CC1` it was 24.2% (inactive); in that of `Cc1[nH]c2ccc(C(=O)NC3CCCC3)cc2c1C`, 0.629% (inactive); in that of `O=C(C[C@H]1C[C@H](C(=O)N2CCCCC2)[C@@]2(CCc3ccccc3)c3[nH]c4cc(-c5ccco5)ccc4c3CCN2C1=O)NCCC1=CCCCC1`, -0.872% (inactive). As for `Cc1noc(C)c1S(=O)(=O)Nc1ccc2c(c1)CC(=O)N([C@H](C)CO)C[C@H](C)[C@H](CN(C)S(C)(=O)=O)O2`, the figure is 0.398% (inactive); as for `COc1ccc(S(=O)(=O)NCC(c2ccc(F)cc2)N2CCOCC2)cc1Br` (centres undefined), -1.36% (inactive).

Consider `N#Cc1ccccc1CSc1nnc(Cc2ccccc2)o1`, for which the “activity change, negative = inhibition” value was -1.56% (inactive).

In the case of `Cc1ccc(NC(=O)CSC(C)C(=O)OCc2cc(=O)oc3cc(O)ccc23)cc1` (centres undefined), the “activity change, negative = inhibition” value was -30.2% (inactive). For `COc1ccccc1NC(=O)c1ccc(NC(=O)COC(=O)c2cccnc2Cl)cc1`, the “activity change, negative = inhibition” value was 4.95% (inactive).

On to `O=C(CCN1C(=O)C2C3C=CC(C4CC34)C2C1=O)Oc1ccccc1` (centres undefined), for which the “activity change, negative = inhibition” value is 5.35% (inactive). `COc1ccccc1NS(=O)(=O)c1ccc(C)c(C(=O)NCC2(N(C)C)CCCCC2)c1`: the “activity change, negative = inhibition” value was 14% (inactive).

For `CCOC(=O)C1(CCOc2ccccc2)CCN(Cc2cccc(F)c2)CC1`, the “activity change, negative = inhibition” value is -1.84% (inactive). As to `O=C(Cc1ccccc1)Nc1cccc(C(=O)N/N=C/c2ccco2)c1`, the “activity change, negative = inhibition” value was 3.54% (inactive). As for `O=C(c1ccc(OCCN2CCCCC2)cc1)c1c(-c2ccc(O)cc2)sc2cc(O)ccc12`, the “activity change, negative = inhibition” value was -12.5% (inactive). Regarding `Cn1nccc1C(=O)Nc1ccc(S(=O)(=O)N2CCCC2)cc1`, the “activity change, negative = inhibition” value was 3.68% (inactive). With `Cc1c(-n2cc(C(=O)c3cc(Br)ccc3O)cc(C#N)c2=O)c(=O)n(-c2ccccc2)n1C`, the “activity change, negative = inhibition” value was -4.17% (inactive). For `CC1CC(C)CN(C(=O)COC(=O)c2ccc[nH]c2=O)C1` (centres undefined), the “activity change, negative = inhibition” value is 3.89% (inactive). In the case of `O=C1NC[C@H](Cc2ccccc2)N(C[C@H]2CCCN2C[C@H](Cc2ccc(O)cc2)N2C[C@H](Cc3ccc(O)cc3)N(CC3CCCCCC3)C(=O)C2=O)C1=O` it was 12.7% (inactive); in that of `COCC(=O)N(C)C1(c2nnnn2CCOC(=O)Nc2ccc(Cl)cc2)CCCC1`, 20.2% (inactive); in that of `CCOc1ccc(NC(=O)CN(C)C(=O)c2cc(C)nc3ccccc23)cc1OCC`, 3.17% (inactive). In the case of `C[C@]12CC[C@@H]3c4ccc(O)cc4C(=O)C[C@H]3[C@@H]1CC[C@@H]2O` it was -13.4% (inactive); in that of `CCCCNC(=O)CCn1c(=O)c2ccccc2n(CC(=O)Nc2ccccc2OCC)c1=O`, 13% (inactive); in that of `Cc1cc(C)c2c(=O)n3c(nc2c1)C(Cc1ccc(O)cc1)NC(=O)c1cccnc1-3` (centres undefined), -21.6% (inactive).

Values taken from PubChem BioAssay AID602350 (Broad Institute, 2012).
